# Most compounds without a hit are left out; they make up all but 1.4% or so of the library.
# TrxR1 inh – rat TrxR1 inhibition | Potency, µM (top dose mostly 114 µM), usual class: inhibitors | actives 1% (n = 390,000) | O89049 | recombinant rTrxR1, NADPH fluorescence consumption, selenite substrate | AID 588453; further: nearly all actives have a fitted effect of over 65% in size
# Target sequence (O89049 whole entry, looked up): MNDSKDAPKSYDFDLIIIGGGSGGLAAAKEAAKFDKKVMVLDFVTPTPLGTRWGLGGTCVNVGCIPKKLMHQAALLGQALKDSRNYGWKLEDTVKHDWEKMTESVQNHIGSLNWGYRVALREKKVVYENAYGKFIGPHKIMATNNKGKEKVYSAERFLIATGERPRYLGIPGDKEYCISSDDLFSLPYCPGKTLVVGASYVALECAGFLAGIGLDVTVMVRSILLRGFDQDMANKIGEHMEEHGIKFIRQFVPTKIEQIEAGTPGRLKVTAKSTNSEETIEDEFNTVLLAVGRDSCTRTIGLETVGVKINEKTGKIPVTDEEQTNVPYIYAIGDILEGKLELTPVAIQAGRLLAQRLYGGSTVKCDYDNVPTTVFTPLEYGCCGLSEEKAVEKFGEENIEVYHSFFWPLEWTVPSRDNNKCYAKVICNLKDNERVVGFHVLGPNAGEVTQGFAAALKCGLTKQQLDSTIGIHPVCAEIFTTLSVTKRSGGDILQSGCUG
#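 Rat TrxR1 (90 nM in the dispensed reagent) was pre-reduced with 400 uM NADPH for 5 min at room temperature, then incubated with compound for 15 min. After 400 uM selenite was added, NADPH fluorescence (Ex 340/Em 450 nm) was followed for 8 min.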
# GLS inhibitor – inhibitors of human glutaminase (GLS); O94925; GLS enzymatic activity, qHTS titration; Potency, µM (doses to about 45.5 µM), hits mostly inhibitors; actives 0.21% (n = 410,000); AID 624170
#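 Compounds were pin-transferred onto hKGA, after which L-glutamine (1 mM solution) and a detection mix of glutamate oxidase, HRP and Amplex Red were added. Initial and 30 min RT fluorescence reads were collected.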
# TrxR1 substrate – substrates of rat thioredoxin reductase 1 | AID 588456 | Potency, µM (highest dose often 114 µM) | O89049 | purified TrxR1 substrate turnover, NADPH consumption readout | actives 0.01% (n = 390,000); further: nearly all actives have a fitted effect of over 50% in size
#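 Rat TrxR1, dispensed at 90 nM, was prereduced with 400 uM NADPH (final) for 5 min at ~22 deg C, then incubated with compound 15 min before 400 uM selenite. A first-read NADPH fluorescence drop versus no-compound background flagged substrates.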
# LDHA inh – LDHA (human) enzyme inhibition. actives 0.15% (n = 480,000). P00338. purified LDHA, NADH/diaphorase-resazurin fluorescence; hits give low values. activity change, % (values are at about 110 or 230 µM); in the data active means activity change below about -30%; inconclusive means mostly about -25% to -30%
#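 Enzyme activity of human lactate dehydrogenase 5 (2 nM; 0.06 mM NADH, 0.2 mM pyruvate, 5 min, RT) is measured via a resazurin/diaphorase fluorescence readout of residual NADH.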
# mIDH1 inhibitor – human IDH1 R132H inhibition. IDH1-R132H enzyme, NADPH consumption, diaphorase/resazurin fluorescence. Potency, µM (highest dose often 76.6 µM), most hits filed as inhibitors. actives 0.093% (n = 390,000). AID 602179; further: nearly all actives have a fitted effect of over 65% in size
#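 IDH1-R132H (0.5 ug/mL dispensed) in pH 7.5 Tris buffer was preincubated 30 min with compound, then given a substrate mix of 0.016 mM NADPH and 2 mM alpha-KG for 80 min at room temperature; remaining NADPH was read by diaphorase/resazurin fluorescence.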
# PKM2 act – PKM2 (human) enzyme activation; P14618; Potency, µM (highest dose often 57.5 µM), most hits filed as activators; actives 0.34% (n = 260,000); purified PKM2, Kinase-Glo ATP luminescence, activation; response scale: 0% is enzyme alone, no compound; further: nearly all actives have a fitted effect of over 55% in size
#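 Kinase-Glo luminescence reports ATP generated from ADP (0.1 mM) and PEP (0.5 mM) by purified hPK-M2 after 1 h at room temperature, pH 7.2 imidazole buffer; intermediate enzyme activity allows detecting inhibitors and activators.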
# Numbers stand for hits; 0 = inactive; ? = inconclusive; - = no result shown; ! = not active in a repeat; [ ] = dose if it differs, or a comment. Unless noted, the call rests on the fitted dose curve; in most records, active means well fitted curve in the direction sought with a large enough effect; inconclusive means small, poorly fitted or top-dose-only effect, or another doubt; inactive means no such curve, though single readings can be large; an effect the other way counts as inactive or inconclusive.
SMILES,TrxR1 inh,GLS inhibitor,TrxR1 substrate,LDHA inh,mIDH1 inhibitor,PKM2 act
CC(=O)c1ccc(NCC2COc3ccccc3O2)c([N+](=O)[O-])c1 (stereo not given),0,0,0,0,0,0
O=C(O)c1cc(O)c2c(c1)[C@@H]([C@H]1c3cc(C(=O)O)cc(O)c3C(=O)c3c(O[C@@H]4O[C@H](CO)[C@@H](O)[C@H](O)[C@H]4O)cccc31)c1cccc(OC3O[C@H](CO)[C@@H](O)[C@H](O)[C@H]3O)c1C2=O (stereo not given in full),0,?,0,0,0,-
CC[N+]1(C)CCC(O)(/C=C/c2ccccc2)C(C(=O)/C=C/c2ccccc2)C1 (stereo not given),0.316µM,0,0[11.4 µM],0,0,-
CCOC(=O)N1C(=O)[C@@](CC)(c2ccccc2)N1C(=O)OCC,2.2µM,0,0,0,0,0
O=C(CCNc1cc(Cl)cc(Cl)c1)c1cccs1,28µM,0,0,0,0,0
O=C(Nc1nn[nH]n1)c1cccc(S(=O)(=O)N2CCCCCC2)c1,-,-,-,0,-,-
N#CCCN1CCN(c2cc(C(=O)O)c3cc(NC(=O)c4ccccc4)ccc3n2)CC1,-,-,-,0,-,-
Cc1ccc(NCc2ccc(O)c3ncccc23)cc1,0.501µM,0,0,0,0,0
COCCn1c(SC(C)c2ccc(F)cc2)nnc1-c1ccncc1 (stereo not given),-,-,-,0,-,-
COc1ccc(CN2CCNC(=O)C2CC(=O)NCc2cc(C)n(C)n2)c(F)c1 (stereo not given),39.8µM,0,0,0,0,0
NC(=S)NNC(=S)NCc1ccccc1,-,-,-,0,-,-
c1coc(-c2ccc3nncn3c2)c1,-,6.3µM,-,0,-,-
CCCCOc1ccc(C(O)(CCN2CCOCC2)c2ccccc2)cc1 (stereo not given),40µM,0,0,0,0,-
O=C(NCCN1CCc2ccccc2C1)c1ccc(Cl)cc1,-,-,-,0,-,-
CC(C)Cn1cnc2c1c(=O)n(Cc1ccccc1C#N)c(=O)n2Cc1ccccc1,-,-,-,0,-,-
CN(C)S(=O)(=O)c1ccc(C(=O)Oc2cc(=O)[nH]c3ccccc23)cc1,14µM,0,0,0,0,0
CCCC(C)NC(=O)C1CCN(C(=O)c2ccc(C(F)(F)F)cc2)CC1 (stereo not given),-,-,-,0,-,-
O=c1[nH]c(Nc2ccc(F)cc2)cc2ccccc12,11µM,0,0,0,0,0
Cn1c(SCCC(=O)Nc2sccc2C#N)nnc1-c1ccccc1F,-,-,-,0,-,-
CCOC(=O)/C=C1\CC(C(=O)OCC)Oc2c(OC)cccc21 (stereo not given),28.2µM!,0,0,0,0,-
CCCCCC(=O)N1C[C@@H](n2cc(C3CC3)nn2)[C@H](O)C[C@@H]1c1ccc(C)cc1,-,0,-,-32,0,-
NS(=O)(=O)Cc1ccc(CNC(=O)COc2ccccc2)cc1,-,-,-,0,-,-
Cc1ccc(OCCN(C)C(=O)NCc2ccccc2)cc1,-,-,-,0,-,-
Cc1ccc(OCC(=O)N/N=C/c2ccco2)cc1,0,0,0,0,0,0
O=C(O)CSc1ccc(Br)cc1,-,-,-,0,-,-
SMILES,TrxR1 inh,GLS inhibitor,TrxR1 substrate,LDHA inh,mIDH1 inhibitor,PKM2 act
CCc1ccc(-c2nc3c(=O)n(C)c(=O)nc-3n(CC)n2)cc1,0,-,35µM,0,-,-
CN(C)c1ccc(-c2c3ccccc3nc3ccccc23)cc1,0,-,0,0,-,-
CCOc1cc(/C=C2\CCCc3c2nc2ccccc2c3C(=O)O)ccc1OC,79µM,0,0,0,0,0
COc1c(OC(C)=O)ccc(/C=C/c2ccc3cccc(OC)c3n2)c1[N+](=O)[O-],0,0,0,0,?,0
CCN(CC)c1ccc(/C=N/Nc2cccc(C)c2)c(O)c1,22.4µM,0,0,0,0,0
COC(=O)c1cccc(CSC(C)C(=O)NCC(C)C)c1 (stereo not given),-,-,-,0,-,-
CCNc1ccc(Br)cc(C(=O)/C=C/c2ccc(Cl)cc2Cl)c1=O,8.9µM,0,0,0,0,0
CCCC(=O)NC(C)c1nc2ccccc2[nH]1 (stereo not given),0,0,0,0,0,0
Cc1ccc(-n2sc3ccccc3c2=O)cc1S(=O)(=O)N1CCCCC1,0,6.3µM,0,0,0,?
O=C(N/N=C/c1cc(Br)cc(Cl)c1O)c1ccc2c(c1)OCO2,0,0,0,-31.9,0,-
O=C(CCCc1c[nH]c2ccccc12)N1CCCCC1,-,-,-,0,-,-
O=[N+]([O-])c1ccc(C2Nc3cccc4cccc(c34)N2)cc1,35µM,0,0,0,0,0
COc1ccc(CCC(=O)NCc2ccco2)cc1,11.2µM,0,0,0,0,0
CN(C)CCN(Cc1ccccc1)S(=O)(=O)c1ccc(-c2cc(C(F)(F)F)on2)s1,0,0,0,0,0,-
C=NC(C(=O)NC1C(=O)N2C1SC(C)(C)C2C(=O)O)c1ccccc1 (stereo not given),-,28.2µM,-,-,-,-
COc1ccc(-c2cc(C(F)(F)F)nc(SCCC(=O)Nc3cc(C)ccc3O)n2)cc1,0,0,0,0,0,-
CCOc1ccc(-c2nc(C#N)c(NCc3ccc4c(c3)OCO4)o2)cc1,0,0,0,-31.2!,0,0
N#Cc1ccc(C(=O)/C=C/c2cc3ccccc3nc2N2CCOCC2)cc1,-,-,-,0,-,-
Cc1oc2cc(OCC(=O)OC(C)C)ccc2c(=O)c1-c1ccc(Cl)cc1,-,-,-,0,-,-
NNC(=O)c1cc2cc3ccccc3nc2s1,0,0,0,-34,0,0
NCCCS(=O)(=O)O,11µM!,0,0,0,0,0
S=c1[nH]c2cc(-c3ccccc3)ccc2s1,-,-,-,0,-,-
COCc1cc(=O)[nH]c(SCCS(=O)(=O)c2ccc(C)cc2)n1,0,0,0,0,0,0
C/C(CC(=O)Nc1cc(Cl)cc(Cl)c1)=N\NC(=O)c1cccnc1,-,-,-,0,-,-
O=C(CCS(=O)(=O)c1nc(-c2cccs2)cc(C(F)(F)F)n1)Nc1cc(Br)ccc1O,14.1µM,0,0,0,0,-
SMILES,TrxR1 inh,GLS inhibitor,TrxR1 substrate,LDHA inh,mIDH1 inhibitor,PKM2 act
Cc1ccc(NC(=S)NCC(C)N2CCCCC2C)cc1Cl (stereo not given),-,-,-,0,-,-
Cn1c(NCCCN2CCOCC2)nc2c1c(=O)n(Cc1ccc(Cl)cc1Cl)c(=O)n2C,0,2.51µM,0,0,0,0
Cc1ccc(/C=C/C(=O)Nc2cccc3ncccc23)o1,10µM,0,0,0,0,0
CCC(C(=O)Nc1cccc(C(C)=O)c1)n1cnc2ccccc2c1=O (stereo not given),-,-,-,0,-,-
COC1=CC(=O)c2nc(Cl)ccc2C1=O,-,0,-,0,-,-
FC(F)(F)c1ccccc1/C=N/NC(=S)NCc1ccccc1,-,-,-,0,-,-
O=C(/C=C/c1ccco1)Nc1ccc2nn(-c3ccccc3)nc2c1,56µM,0,0,0,0,0

# Screening results: PubChem, National Center for Advancing Translational Sciences (NCATS)
